This is an account of results in PubChem BioAssay AID720690 (Broad Institute, 2013).

Results with a measured potency or affinity are listed apart. Values without a mark were called inactive. Active and inactive are the calls of the source.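 The calls were made as follows: active = every repeat run showing a signal drop whose fitted half-maximal concentration is at most twice the top tested concentration; inconclusive = repeat runs disagree, or flat partial drop, or poor fit; inactive = the rest.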

The nature of the test: HEK293T cytotoxicity, dose response, cytotoxicity control for miR-122 modulator project, cell-based, activator set, cherry-pick (AID 720690).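 Also: 0% = neutral control wells and -100% = MG132 cytotoxic control wells.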 As to conditions: HEK293T viability, CellTiter-Glo luminescence, 48 h; series mostly up to 26 µM; activity change, negative = cytotoxicity: at the top concentration.
Consider `O=C(Nc1ccccc1)N1C[C@@H]2[C@H](c3ccccc31)[C@H](CO)N2C(=O)c1ccncc1`, for which the “activity change, negative = cytotoxicity” value was -15.6% [at 23.5 µM].

With `C/C=C/c1ccc([C@@H]2[C@@H](CO)N[C@@H]2CN(CC(C)C)C(=O)c2ccccn2)cc1`, the “activity change, negative = cytotoxicity” value was -19.5%.

For `CN1C(=O)c2cc(NC(=O)c3cccc(F)c3)ccc2OC[C@@H]2O[C@H](CC(=O)NC3CCC3)CC[C@@H]21`, the outcome was inactive. On to `CCC(=O)NC[C@H]1[C@H](c2ccc(C3=CCCC3)cc2)[C@H](CO)N1C(C)=O`, for which the “activity change, negative = cytotoxicity” value is -5.92%. On the same count and under the same terms, the value for `CC(=O)Nc1ccc(S(=O)(=O)Nc2ccc(S(=O)(=O)Nc3nc(C)cc(C)n3)cc2)cc1` was -10.1% [at 12 µM]; that for `CCC(=O)N1[C@H](CN(C(C)C)S(C)(=O)=O)[C@@H](c2ccccc2)[C@@H]1CO` was -1.45% [at 23.5 µM].

In the case of `CO[C@@H]1CN(C)C(=O)c2ccc(NS(=O)(=O)c3ccc(C)cc3)cc2OC[C@@H](C)N(C(=O)NC(C)C)C[C@H]1C`, the “activity change, negative = cytotoxicity” value is 8.28%.

Regarding `C[C@@H]1CN([C@H](C)CO)S(=O)(=O)c2ccc(/C=C/c3ccccc3)cc2O[C@@H]1CN(C)C(=O)c1cccnc1`, the “activity change, negative = cytotoxicity” value was -30%. Same read-out and setting: the value for `CCOC(=O)C1CN(S(=O)(=O)c2ccccc2)CCN1S(=O)(=O)c1ccccc1` (stereo not given) was -5.76%; that for `CNC(=O)C[C@@H]1CC[C@@H]2[C@@H](COc3ccc(NC(=O)NC(C)C)cc3C(=O)N2C)O1` was -2.47%; that for `COCC(=O)N1[C@H](CO)[C@@H](c2ccccc2)[C@H]1CN(C)C(=O)c1ccncc1` was -11.8%. Same read-out and setting: the value for `CCN(C[C@@H]1N[C@H](CO)[C@H]1c1ccc(-c2ccc(F)cc2)cc1)C(=O)COC` was -27.5% [at 23.5 µM]; that for `Cc1cc(C)n(C(=O)Cn2nc(C)c(Br)c2C)n1` was 13.1%.

As for `CN1C(=O)c2cc(NC(=O)c3ccc(C(F)(F)F)cc3)ccc2OC[C@H]2O[C@H](CC(=O)O)CC[C@@H]21`, the “activity change, negative = cytotoxicity” value was -8.07%. The same measure, in the same setting: the value for `Cc1ccccc1-c1ccc2c(c1)O[C@@H](CN(C)C(=O)Nc1ccc(F)cc1)[C@@H](C)CN([C@@H](C)CO)S2(=O)=O` was -5%. For the compound `CC(C)C(=O)Nc1ccc2c(c1)C(=O)N(C)[C@H]1CC[C@H](CC(=O)Nc3cccc(F)c3)O[C@@H]1CO2`, the “activity change, negative = cytotoxicity” value was -0.432%.

Regarding `COc1ccc(C(C#N)Nc2ccc(C)cc2)cc1` (stereo not given), the “activity change, negative = cytotoxicity” value was -11%. Still for that read-out and setting: the value for `CCCNC(=O)Nc1ccc2c(c1)C(=O)N(C)[C@@H]1CC[C@@H](CC(=O)NCC3CCCCC3)O[C@H]1CO2` was -5.32%; that for `COc1cccc(NC(=O)N2[C@H](CO)[C@@H](c3ccccc3)[C@H]2CNCC(C)C)c1` was -36.4%; that for `CCNC(=O)C[C@@H]1CC[C@H]2[C@H](COc3ccc(NC(=O)c4ccccc4)cc3C(=O)N2C)O1` was 5.53%.

Regarding `COCC(=O)NC[C@H]1[C@@H](c2ccc(C3=CCCC3)cc2)[C@H](CO)N1C(=O)C1CC1`, the “activity change, negative = cytotoxicity” value was -9.54%. Still for that read-out and setting: the value for `c1ccc(CCNc2nnnn2-c2ccccc2)cc1` was -6.71%. Same read-out and setting: the value for `CCCNC(=O)C[C@@H]1CC[C@@H]2[C@H](COc3ccc(NC(=O)c4cc(F)cc(F)c4)cc3C(=O)N2C)O1` was -1.09%; that for `CN1C(=O)c2cc(NC(=O)C3CCOCC3)ccc2OC[C@H]2O[C@H](CC(=O)NCc3ccc4c(c3)OCO4)CC[C@@H]21` was -11.5%. In the case of `CCS(=O)(=O)Nc1ccc2c(c1)C(=O)N(C)[C@H]1CC[C@H](CC(=O)NCCCN3CCOCC3)O[C@H]1CO2`, the “activity change, negative = cytotoxicity” value was -2.75%. The same measure, in the same setting: the value for `COC(=O)C[C@H]1CC[C@@H]2[C@@H](COc3ccc(NC(=O)Nc4ccc(Cl)cc4)cc3C(=O)N2C)O1` was -8.59%; that for `COC(=O)C[C@@H]1CC[C@@H]2[C@H](COc3ccc(NC(=O)c4cc(F)cc(F)c4)cc3C(=O)N2C)O1` was -17.8%; that for `CO[C@H]1CN(C)C(=O)c2ccc(NC(C)=O)cc2OC[C@@H](C)N(C(=O)CC2CC2)C[C@H]1C` was -2.04%. On the same count and under the same terms, the value for `O=C(NC[C@H]1[C@H](c2ccccc2)[C@H](CO)N1CC1CCCC1)c1ccncc1` was 2.8% [at 23.5 µM]; that for `CN(C[C@H]1[C@H](c2ccccc2)[C@@H](CO)N1CC1CC1)C(=O)c1cccc(F)c1` was -1.25% [at 23.5 µM]. Still for that read-out and setting: the value for `CN1[C@@H](CO)[C@@H]2c3ccccc3N(C(=O)Nc3cc(F)ccc3F)C[C@@H]21` was -20.7%; that for `CO[C@H]1CN(C)C(=O)c2cc(NC(=O)c3ccccc3F)ccc2OC[C@@H](C)N(C)C[C@@H]1C` was -1.08%. On to `CNC(=O)C[C@H]1CC[C@@H]2[C@H](COc3ccc(NC(=O)Nc4ccccc4OC)cc3C(=O)N2C)O1`, for which the “activity change, negative = cytotoxicity” value was -0.263%.

For the compound `COCC(=O)N(C[C@H]1N[C@@H](CO)[C@@H]1c1ccc(C2=CCCC2)cc1)C(C)C`, the “activity change, negative = cytotoxicity” value is -19.8%. Still for that read-out and setting: the value for `N#CCc1c(C#N)c(N)nc(N2CCN(S(=O)(=O)c3ccccc3)CC2)c1C#N` was -7.64%.

Regarding `CCNC(=O)C[C@@H]1CC[C@@H]2[C@@H](COc3ccc(NC(=O)C4CCCCC4)cc3C(=O)N2C)O1`, the “activity change, negative = cytotoxicity” value was 3.38% [at 23.5 µM]. Same read-out and setting: the value for `C/C=C/c1ccc([C@H]2[C@@H](CO)N[C@@H]2CN(CC(C)C)C(=O)c2ccccn2)cc1` was 13.9%. On the same count and under the same terms, the value for `COCCNC(=O)C[C@H]1CC[C@@H]2[C@@H](COc3ccc(NS(=O)(=O)c4ccc(Cl)cc4)cc3C(=O)N2C)O1` was -14.5%; that for `Cc1cc(C)cc(NC(=O)c2ccc(CSc3nnc(C)s3)cc2)c1` was -16.6%. Still for that read-out and setting: the value for `COc1cc(-c2nnc(-c3ccco3)o2)ccc1OCc1ccccc1` was -1.14%.
